B2AR arrestin – recruits beta-arrestin to the human beta2-adrenergic receptor | P07550 | beta-arrestin recruitment to beta2AR, cell-based reporter | Potency, µM (doses to about 46.1 µM), for the others: at the highest dose activation, actives largely listed as activators | actives 0.02% (n = 330,000) | AID 492947;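 further: potency means the concentration at half of the fitted maximal effect; 0% = DMSO controls and full agonism = EC100 isoproterenol or metaproterenol; nearly all actives have a fitted effect of over 65% in size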
Target sequence (P07550 whole entry, looked up): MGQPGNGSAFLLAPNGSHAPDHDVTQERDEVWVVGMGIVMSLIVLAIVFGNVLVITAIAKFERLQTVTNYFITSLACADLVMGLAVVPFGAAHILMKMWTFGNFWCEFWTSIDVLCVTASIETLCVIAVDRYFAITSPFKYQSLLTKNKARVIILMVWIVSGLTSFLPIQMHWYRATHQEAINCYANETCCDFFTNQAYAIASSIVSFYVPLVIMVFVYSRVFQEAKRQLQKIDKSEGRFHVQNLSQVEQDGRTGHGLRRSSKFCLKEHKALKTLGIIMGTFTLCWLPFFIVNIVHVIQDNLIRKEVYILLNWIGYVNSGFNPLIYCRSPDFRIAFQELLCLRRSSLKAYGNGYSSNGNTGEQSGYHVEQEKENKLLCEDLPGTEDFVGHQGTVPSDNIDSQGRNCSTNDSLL
RORgamma inh – inhibitors of mouse ROR gamma transcriptional activity. actives 5.4% (n = 310,000). AID 2551. Potency, µM (doses to about 53.6 µM), for the others: top-dose activity change, negative = inhibition, most hits filed as inhibitors. Drosophila S2 Gal4-RORgamma UAS-luciferase reporter, 20 h. P51450; further: potency means the concentration at half of the fitted maximal effect; nearly all actives have a fitted effect of over 60% in size
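Luminescence from a UAS-regulated Photinus luciferase reporter in stably transfected Drosophila Schneider cells is measured; decreased signal marks ROR gamma inhibition. Fusion expression is induced by 700 uM copper sulfate for 20 hr.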
ELG1 DNA repair – blocks ELG1-dependent DNA repair in HEK293T cells. HEK293T ELG1-luciferase reporter, luminescence, 16 h; DNA damage induced by 5-fluorouridine. Potency, µM (top dose mostly 46.1 µM), inactives show at the highest dose activity change, negative = inhibition, usual class: inhibitors. actives 2.3% (n = 330,000). AID 504467; further: potency means the concentration at half of the fitted maximal effect; nearly all actives have a fitted effect of over 55% in size
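DMSO vehicle served as the neutral condition. Each well held 2,000 cells given 5-fluorouridine plus compound; after 16 hr at 37 °C/5% CO2, ONE-Glo was added and luciferase measured 30 min later.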
TSHR antag – antagonists of human thyroid stimulating hormone receptor; P16473; TSHR-expressing cells, TSH-stimulated cAMP HTRF, 2 h; hits give low values; actives 0.2% (n = 330,000); activity change, negative = inhibition, % at 11.5 µM;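 active means activity change below a set negative limit, meaning inhibition stronger than a set level, cut at about -70% in these data; inconclusive means activity change between two set negative limits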
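Cell-based HTRF cAMP assay; TSHR cells + compound, TSH EC80 (4nM final), 2 h, 37 deg C. Lysis with anti-cAMP cryptate and cAMP-d2, 30 min RT, read 665/620 nm.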
Gal4-VP16 FLuc – counter-screen for ROR gamma inhibitors: Gal4-VP16 reporter; Potency, µM (highest dose often 53.6 µM), inactives show at the top dose activity, negative = inhibition, usual class: inhibitors; Drosophila S2 Gal4-VP16 UAS-luciferase, luminescence, 20 h; actives 3.5% (n = 310,000); AID 2546;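 further: Gal4-VP16 expression switched on by copper sulfate through the metallothionein promoter; potency means the concentration at half of the fitted maximal effect; nearly all actives have a fitted effect of over 50% in size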
Starred values were filed as active, the others as inactive; [ ] = another dose, or the depositor's remark. Shown are actives, neighbours in structure and some others; about 7.5% of the full set was active somewhere. Unless noted, the call rests on the fitted dose curve; in most records, active means well fitted curve in the direction sought with a large enough effect; inconclusive means small, poorly fitted or top-dose-only effect, or another doubt; inactive means no such curve, though single readings can be large; an effect the other way counts as inactive or inconclusive. Unless noted, on the % scale 0 is the no-effect control and ±100 the full control effect.

Screening COc1ccc(OC)c(-n2c(=S)[nH]c3cc(C(=O)N(C)Cc4ccccc4)ccc3c2=O)c1 returned B2AR arrestin 3%, RORgamma inh 13µM*, ELG1 DNA repair -20%, TSHR antag -8 and Gal4-VP16 FLuc inconclusive.
Screening Cc1cccc(-c2cccc(-c3cc(=O)oc4cc5c(cc34)OCO5)c2)c1 returned RORgamma inh 15% and Gal4-VP16 FLuc -8%.
Screening O=C(Nc1cccc(-c2nc3ccccc3s2)c1)c1ccc2c(c1)OCO2 returned B2AR arrestin 0%, RORgamma inh 16%, ELG1 DNA repair -12%, TSHR antag -38 and Gal4-VP16 FLuc 8%.
COc1cccc(NC(=S)NNC(=O)Cn2nc(C(F)F)cc2C(F)F)c1 was read as B2AR arrestin 0%, RORgamma inh 1.1µM*, ELG1 DNA repair 1%, TSHR antag 0 and Gal4-VP16 FLuc inconclusive.
For CN(c1ccccc1)S(=O)(=O)c1ccc(Cl)c(C(=O)Nc2ccncc2)c1 the results were B2AR arrestin 0%, ELG1 DNA repair inconclusive and TSHR antag -5.
COc1ccc(OCC(=O)Nc2ccc(N3CCN(C(=O)c4ccccc4)CC3)c(Cl)c2)cc1 was read as B2AR arrestin 0%, RORgamma inh -38%, ELG1 DNA repair 12µM*, TSHR antag -30 and Gal4-VP16 FLuc inconclusive.
CCCCC[C@H](O)/C=C/C=C\C=C\C=C\[C@@H](O)[C@@H](O)CCCC(=O)O was read as RORgamma inh -4% and Gal4-VP16 FLuc 1%.
For COc1ccc(CNc2cccc3[nH]c(C(F)(F)F)nc23)cc1OC the results were B2AR arrestin 0%, RORgamma inh 4%, ELG1 DNA repair 26µM*, TSHR antag -2 and Gal4-VP16 FLuc -16%.
COc1ccc2c(c1)C(=NNC(=O)c1ccccn1)c1cc(OC)ccc1-2 was read as B2AR arrestin 0%, RORgamma inh 2.8µM*, ELG1 DNA repair inconclusive, TSHR antag 8 and Gal4-VP16 FLuc 4µM*.
Screening Cc1ccc(C(=O)N/N=C/c2ccc([N+](=O)[O-])s2)cc1 returned B2AR arrestin -1%, RORgamma inh 0.71µM*, ELG1 DNA repair -23%, TSHR antag -11 and Gal4-VP16 FLuc 1.3µM*.
Screening CCOc1ccc(N(CC(=O)N/N=C/c2ccccn2)S(=O)(=O)c2ccc(Cl)cc2)cc1 returned B2AR arrestin 0%, RORgamma inh 10µM*, ELG1 DNA repair 1%, TSHR antag 9 and Gal4-VP16 FLuc inconclusive.
Screening Cc1ccc(N2C(=O)C3C4C=CC(CNC(=S)N5CCN(c6ccccn6)CC5)(O4)C3C2=O)cc1 (stereo not given) returned B2AR arrestin 0%, RORgamma inh inconclusive, ELG1 DNA repair -1%, TSHR antag -6 and Gal4-VP16 FLuc -27%.
For O=C(CCNc1ccc(F)cc1)c1ccco1 the results were B2AR arrestin 0%, RORgamma inh 11µM*, ELG1 DNA repair inconclusive, TSHR antag -3 and Gal4-VP16 FLuc inconclusive.
Screening COc1cc(C=O)ccc1OCCCOc1ccccc1C(=O)O returned B2AR arrestin 0%, RORgamma inh 1.4µM*, ELG1 DNA repair inconclusive, TSHR antag -10 and Gal4-VP16 FLuc 6.3µM*.
`COc1cc2c(cc1NC(=O)COC(=O)C1CC(=O)N(Cc3ccco3)C1)oc1ccccc12` (stereo not given) gave B2AR arrestin 0%, RORgamma inh 8.9µM*, ELG1 DNA repair inconclusive, TSHR antag -18 and Gal4-VP16 FLuc 7.9µM*.
`CC(C)(C)c1cc(C(c2cccnc2)N2CCN(CCO)CC2)cc(C(C)(C)C)c1O` (stereo not given) gave B2AR arrestin 0%, RORgamma inh 13µM*, ELG1 DNA repair -2%, TSHR antag inconclusive and Gal4-VP16 FLuc 18µM*.
COc1cc(C(=O)OCC(=O)N2CCCC2=O)cc(OC)c1C was read as B2AR arrestin 0% and ELG1 DNA repair 10%.
For Cc1ccc(NC(=S)NCc2cccs2)c(C)c1 the results were B2AR arrestin 0%, RORgamma inh 2.2µM*, ELG1 DNA repair -4%, TSHR antag 7 and Gal4-VP16 FLuc 5.6µM*.
`CC(C)(Oc1ccc(Cl)cc1)C(=O)OCn1nnc2ccccc2c1=O` gave B2AR arrestin 0%, RORgamma inh inconclusive, ELG1 DNA repair 6%, TSHR antag -6 and Gal4-VP16 FLuc 2.5µM*.
Screening COc1cc(C(C)=O)ccc1OCC(=O)Nc1ccccc1N1CCCC1 returned B2AR arrestin 0%, RORgamma inh 5%, ELG1 DNA repair inconclusive, TSHR antag -9 and Gal4-VP16 FLuc -1%.
Screening CC(C)(C)CC(C)(C)NC(=S)Nc1ccc2nc(-c3ccccn3)c(-c3ccccn3)nc2c1 returned B2AR arrestin 0%, RORgamma inh 7.1µM*, ELG1 DNA repair inconclusive, TSHR antag 8 and Gal4-VP16 FLuc inconclusive.
S=C(NCc1ccccc1)NCc1ccccn1 was read as B2AR arrestin 0%, RORgamma inh inconclusive, ELG1 DNA repair 12%, TSHR antag -5 and Gal4-VP16 FLuc -2%.
For COc1ccc(-c2cn3nc4c(nc3n2)CCCC4)cc1 the results were B2AR arrestin 0%, RORgamma inh inconclusive, ELG1 DNA repair inconclusive, TSHR antag 3 and Gal4-VP16 FLuc 1.3µM*.
Screening CCOc1ccc(OCC)c(NC(=O)CSc2nc3cccnc3n2C)c1 returned B2AR arrestin 0%, RORgamma inh inconclusive, ELG1 DNA repair inconclusive, TSHR antag 0 and Gal4-VP16 FLuc 2%.
Screening C=CCCCCCCCCc1nc(SCC(=O)O)n[nH]1 returned B2AR arrestin 0%, RORgamma inh 1%, ELG1 DNA repair 12%, TSHR antag -8 and Gal4-VP16 FLuc 0%.
For FC(F)(F)c1ccccc1-c1nc(NC2CCNCC2)c2ccccc2n1 the results were RORgamma inh -12% and Gal4-VP16 FLuc -1%.
COc1cccc(CNC(=O)CCNS(=O)(=O)c2ccc3c(c2)CC(C)N3C(C)=O)c1 (stereo not given) was read as B2AR arrestin 0%, RORgamma inh -6%, ELG1 DNA repair 8.2µM*, TSHR antag -3 and Gal4-VP16 FLuc -2%.
Screening COc1cc(-c2cccc([C@H]3[C@@H]4C=CC[C@@H](C)[C@@H]4C(=O)N3Cc3ccccc3)c2)cc(OC)c1OC returned B2AR arrestin -1%, RORgamma inh -2%, ELG1 DNA repair inconclusive, TSHR antag 5 and Gal4-VP16 FLuc 1%.
CN(CCc1ccc(Cl)c(Cl)c1)CCN1CCCC1 was read as RORgamma inh -15% and Gal4-VP16 FLuc 9%.
`Cn1nccc1-c1cc(Cl)cc(Cl)c1O` gave B2AR arrestin -1%, RORgamma inh inconclusive, ELG1 DNA repair 7%, TSHR antag 24 and Gal4-VP16 FLuc 32µM*.
For CSCC[C@H](NC(=O)[C@H](CC(C)C)N1CCC(NC(=O)[C@@H](NC(=O)[C@H](Cc2ccccc2)NC(=O)[C@H](CO)NC(=O)[C@H](CC(=O)O)NC(=O)[C@@H](N)CCCCN)C(C)C)C1=O)C(N)=O (stereo not given in full) the results were RORgamma inh -2% and Gal4-VP16 FLuc 6%.

Assay outcomes as filed in PubChem BioAssay.
